Data published in PubChem BioAssay (NCATS).
Inconclusive results are not listed. Activity calls are given as the source filed them. Unless noted, no rule for the calls is given here.

Key:
[1] = qHTS profiling of the MIPE4 collection as inhibitors of Plasmodium falciparum (DD2) proliferation (AID 743345); details: P. falciparum Dd2 in erythrocytes, SYBR Green DNA, 72 h; at 28.5 µM (top of the series) unless noted
Procedure, shortened: (§1)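 Parasite DNA was quantified by SYBR Green I fluorescence (ex 485, em 535 nm) after overnight lysis in saponin/Triton buffer at room temperature. Cultures at 0.3% parasitemia and 2.5% hematocrit were first exposed to compound for 72 h at 37 C; signals were normalised to artemisinin (0.29 uM) and vehicle wells.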

[2] = qHTS profiling of the MIPE4 collection as inhibitors of Plasmodium falciparum (HB3) proliferation (AID 743347);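 also: plate controls were DMSO vehicle wells for no effect and artemisinin wells for full effect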; details: P. falciparum HB3 in erythrocytes, SYBR Green DNA, 72 h; at 28.5 µM (top of the series) unless noted
Procedure, shortened: as §1

[3] = High-throughput drug toxicity screening in the BPDCN cell line Gen2.2 (AID 1224824); details: Gen2.2 BPDCN cells; at 45.8 µM (top of the series) unless noted
Procedure, shortened: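 CellTiter-Glo luminescence after 48 h compound exposure of Gen2.2 cells; percent activity set with DMSO as 100% and bortezomib (9.2 uM final) as 0%. Cells seeded at 500 per well, RPMI + 10% FBS, 37 °C.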

[4] = High-throughput drug toxicity screening in the BPDCN cell line Cal-1 (AID 1224825); details: Cal-1 BPDCN cell viability, qHTS; at 45.8 µM (top of the series) unless noted
Procedure, shortened: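 CellTiter-Glo luminescence after 48 h compound exposure; percent activity scaled with DMSO as 100% and bortezomib (9.2 uM final) as 0%. Cal-1 cells seeded at 500/well in RPMI, 10% FBS, no phenol red.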

[5] = qHTS assay for measurement of the activity of small molecule inhibitors on Zika virus induced Caspase-3 activity in human iPSC derived neural progenitor cells (hNPCs) (AID 1224857; active = well fitted curve in the direction sought with a large enough effect; an effect the other way counts as inactive or inconclusive; also: nearly all actives have a fitted effect of over 65% in size; also: potency is read from the fitted curve at half-maximal effect)
Procedure, shortened: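 Zika virus (2 FFU/cell) infection of human iPSC-derived NPCs, 6 h, following 1 h compound preincubation. Read-out: Caspase-Glo 3/7 luminescence.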

[6] = qHTS assay for measurement of the activity of small molecule inhibitors on Zika virus induced Caspase-3 activity in human astrocytoma cells (AID 1224859; active = well fitted curve in the direction sought with a large enough effect; an effect the other way counts as inactive or inconclusive;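 also: plate controls were ZIKV-infected untreated cells for no effect and uninfected cells for full effect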)
Procedure, shortened: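 Caspase activation in ZIKV-infected SNB-19 cells (2 FFU/cell, 6 h) measured by Caspase-Glo 3/7 luminescence after 30 min RT; compound pre-incubated 1 h; normalised to uninfected and infected controls.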

[7] = qHTS profiling for inhibitors of Plasmodium falciparum (HB3) proliferation (AID 743324; active = well fitted curve in the direction sought with a large enough effect; an effect the other way counts as inactive or inconclusive;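 also: 100% = DMSO vehicle wells and 0% = artemisinin-treated control wells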); details: Plasmodium falciparum HB3 blood-stage proliferation; at 28.7 µM (top of the series)
Procedure, shortened: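 SYBR Green fluorescence (485 ex/535 em) of lysed cultures, incubated overnight at room temperature in the dark, quantifies parasite DNA. Infected erythrocytes at 0.3% parasitemia and 2.5% hematocrit were exposed 72 h; values normalized to DMSO and 0.29 uM artemisinin controls.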

[8] = qHTS profiling of the MIPE4 collection as inhibitors of Plasmodium falciparum (3D7) proliferation (AID 743344);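 also: scaled between DMSO vehicle wells and 0.29 µM artemisinin as full inhibition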; details: P. falciparum 3D7 in erythrocytes, SYBR Green DNA fluorescence, 72 h; at 28.5 µM (top of the series) unless noted
Procedure, shortened: as §1

[9] = qHTS profiling of the MIPE4 collection as inhibitors of Plasmodium falciparum (DD2) proliferation (Rep 2) (AID 743346); details: P. falciparum Dd2 in erythrocytes, SYBR Green DNA, 72 h; at 28.5 µM (top of the series) unless noted
Procedure, shortened: as §1

[10] = qHTS Screen of the MIPE 4.0 Collection Against Ewings Sarcoma (RDES) (AID 1259252; active = well fitted curve in the direction sought with a large enough effect; an effect the other way counts as inactive or inconclusive; also: nearly all actives have a fitted effect of over 35% in size; also: potency is read from the fitted curve at half-maximal effect)
Procedure, shortened: (§2)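 Viability screen: 48 h incubation at 37C, 95% humidity, 5% CO2 with serially titrated compound, followed by CellTiter-Glo readout.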

[11] = qHTS Screen of the MIPE 4.0 Collection Against Ewings Sarcoma (TC71) (AID 1259253; active = well fitted curve in the direction sought with a large enough effect; an effect the other way counts as inactive or inconclusive; also: nearly all actives have a fitted effect of over 40% in size; also: potency is read from the fitted curve at half-maximal effect)
Procedure, shortened: as §2

[12] = qHTS Screen of the MIPE 4.0 Collection Against Ewings Sarcoma (EW8) (AID 1259255; active = well fitted curve in the direction sought with a large enough effect; an effect the other way counts as inactive or inconclusive; also: nearly all actives have a fitted effect of over 35% in size; also: potency is read from the fitted curve at half-maximal effect;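 as to viability: 100% = DMSO-treated cells and 0% = medium-only wells without cells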)
Procedure, shortened: as §2

[13] = qHTS Screen of the MIPE 4.0 Collection Against Ewings Sarcoma (TC32) (AID 1259256; active = well fitted curve in the direction sought with a large enough effect; an effect the other way counts as inactive or inconclusive; also: nearly all actives have a fitted effect of over 45% in size; also: potency is read from the fitted curve at half-maximal effect)
Procedure, shortened: as §2

[14] = Identifying Small Molecule Inhibitors of Pancreatic Cancer Stem Cells (A278, Adherent) (AID 1259361; active = well fitted curve in the direction sought with a large enough effect; an effect the other way counts as inactive or inconclusive;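 also: viability read after 48 h compound exposure; nearly all actives have a fitted effect of over 35% in size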)
Procedure, shortened: (§3)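 Monolayer and spheroid cultures are compared. Spheroids form over 14 days in stem cell medium on hydrogel-coated low-attachment plates, then are exposed to compound for 48 h before CellTiter-Glo luminescence.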

[15] = Identifying Small Molecule Inhibitors of Pancreatic Cancer Stem Cells (A2780, Spheroid) (AID 1259357; active = well fitted curve in the direction sought with a large enough effect; an effect the other way counts as inactive or inconclusive;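 also: potency is read from the fitted curve at half-maximal effect; compound exposure lasted 48 h before the ATP luminescence read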); details: Potency: A2780 spheroid viability
Procedure, shortened: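 Spheroids grown 14 days in stem cell media on hydrogel-coated nonadherent plates; 2D lines seeded directly. Compounds added after 4 h attachment, 48 h at 37C, 5% CO2; CellTiter-Glo luminescence normalized to DMSO (no inhibition) and no-cell wells (full inhibition).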

[16] = Identifying Small Molecule Inhibitors of Pancreatic Cancer Stem Cells (SN12C, Adherent) (AID 1259358; active = well fitted curve in the direction sought with a large enough effect; an effect the other way counts as inactive or inconclusive;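 also: potency is read from the fitted curve at half-maximal effect; cell survival measured after 48 h of compound exposure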)
Procedure, shortened: as §3

| Structure (SMILES) | parasite growth remaining, % of DMSO control (lower = more inhibition) [1] | growth, % of control [2] | cell viability, % of control (lower = more cytotoxic) [3] | viability (% of control) [4] | Potency [5] | Potency [6] | remaining proliferation (% of control), lower = more inhibition [7] | parasite growth, % of DMSO control [8] | parasite growth, % of control (lower = inhibition) [9] | Potency [10] | Potency [11] | Potency [12] | Potency [13] | IC50 (viability decrease) [14] | Potency [15] | Potency [16] |
| --- | --- | --- | --- | --- | --- | --- | --- | --- | --- | --- | --- | --- | --- | --- | --- | --- |
| COCCOc1nc(-c2ccc(Cl)c(Cl)c2)n(-c2ccc(NC(=O)CCl)cc2)n1 | 64% | 30.2% | 114% | 37.2% | inactive | inactive | – | – | – | – | – | – | – | – | – | – |
| Cc1nc(N)sc1-c1ccnc(Nc2ccc(N3CCOCC3)cc2)n1 | – | 5.5% | 33.6% | 6.5% | – | inactive | 10.5% | 6.44% | 16.4% | 18.7 µM (active) | 14.8 µM (active) | 0.833 µM (active) | 16.6 µM (active) | 5.9 µM (active) | – | – |
| COc1cccc(-c2cc(=O)c3ccccc3o2)c1N | 91.1% | 60% | 45.3% | 9.08% | 18.7 µM (active) | – | – | 73.4% | 87.6% | inactive | – | inactive | – | – | – | – |
| CC(=O)N(C)C1(c2ccccc2)CCN(CCC[C@]2(c3ccc(Cl)c(Cl)c3)CCCN(C(=O)c3ccccc3)C2)CC1 | – | 7.98% | 9.34% | 7.8% | inactive | – | -1.35% | 6.96% | 38.7% | 26.4 µM (active) | 20.9 µM (active) | 23.5 µM (active) | 26.4 µM (active) | 9.35 µM (active) | 18.7 µM (active) | 20.9 µM (active) |
| O=C1Nc2ccc(Cl)cc2C(C#CC2CC2)(C(F)(F)F)O1 (centres undefined) | 76% | 63% | 75.6% | 56.5% | inactive | – | – | 40.8% | – | – | – | 26.4 µM (active) | – | – | – | – |
| CC1(C)Cc2c(sc(NC(=S)NC(=O)c3ccccc3)c2C(=O)O)CO1 | 100% | 103% | 100% | 95.7% | 20.9 µM (active) | – | – | 90.4% | 110% | 29.6 µM (active) | – | inactive | – | – | – | – |
| O=C(O)c1cc(O)c2c(c1)C(=O)c1cccc(O)c1C2=O | 73.9% [at 57.5 µM] | 44.1% [at 57.5 µM] | 168% [at 92.2 µM] | 124% [at 92.2 µM] | 38.2 µM (active) | – | – | – | 43.2% [at 57.5 µM] | inactive | inactive | – | inactive | – | – | – |
| O=C1C[C@@H](c2ccc(O)cc2)Oc2cc(O)cc(O)c21 | – | 5.63% | 70.3% | 103% | 18.7 µM (active) | – | – | 20% | – | – | – | 13.2 µM (active) | inactive | – | – | – |
| COc1ccc2c3c1OC1C[C@@H](O)C=C[C@@]31CCN(C)C2 (some centres undefined) | 100% | 69.6% | 113% | 96.5% | inactive | inactive | – | – | – | – | – | – | – | – | – | – |
